The source of these data is PubChem BioAssay (NCI).

Common to all, as to assay: NCI-60 one-dose screen, 48 h (100 = growth as untreated, 0 = no growth, -100 = all killed)
Details in all cases: 10 µM

Assay [1] concerns NCI-H23 lung.
Assay [2] deals with NCI-H226 lung.
The test system of assay [3] is NCI-H322M lung.
For assay [4], the system named is HOP-62 NSCLC.
The subject of assay [5] is NCI-H460 lung.
Assay [6] relates to HOP-92 NSCLC.
Assay [7] has as its system NCI-H522 lung.
In assay [8] the test system is A549/ATCC NSCLC.
The subject of assay [9] is 786-0 renal.
The test system of assay [10] is COLO 205 colon.
In assay [11] the test system is DU-145 prostate.
In assay [12] the test system is K-562 leukemia.
In assay [13] the test system is MALME-3M melanoma.
The test system of assay [14] is MDA-MB-231 breast.
Assay [15] concerns RXF 393 renal.
The subject of assay [16] is SF-268 CNS.
The test system of assay [17] is SF-295 CNS.
The test system of assay [18] is SF-539 CNS.
Assay [19] has as its system UACC-257 melanoma.
The subject of assay [20] is M14 melanoma.

The panel holds about 83,000 compounds, 20% with a hit somewhere; the sample as a whole holds those more often.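 Single-dose data. Exposure time 48 hours. Values below 10 considered active.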 Values without a mark were called inactive. Activity calls are given as the source filed them.

Regarding `CN(C)Cc1cc(C(C)(C)CC(C)(C)C)ccc1O`, the growth in assay [1] is 91%; in [2] it was 91.2%; in [3], 100%; in assay [4] it was 91.6%; in assay [5] it was 100%; in assay [6], 77.1%. The growth in [7] is 68.4%; in assay [8] it was 111%; in assay [9] it was 92.9%; in assay [10], 97.1%; in assay [11], 126%; in assay [12], 108%. The growth is 100% in [13]; 96.9% in assay [14]; 138% in [15]; 106% in assay [16]; 95.6% in assay [17]; 90.8% in [18]. Moreover, the growth is 112% in assay [19] and 98% in [20].
As to `O=C(Cc1nc2ccc([N+](=O)[O-])cc2nc1CC(=O)c1cccnc1)c1cccnc1`, the growth in [1] was 52.7%; in assay [2], 52.2%; in [3] it was 51%; in [4], 25.6%; in assay [5], 48.1%; in assay [6] it was 69.8%. For the same molecule, the growth is 18.5% in [7]; 64.8% in assay [8]; 15.8% in [9]; 121% in [10]; 76.5% in [11]; 70.7% in assay [12]. Also, the growth in [13] is 68.5%; in assay [15], 20.1%; in [16] it was 47%; in assay [17], 54.5%; in assay [18], 30.1%; in [19], 78.6%. Also, in assay [20], the growth was 82.8%.
Turning to `CCOC(=O)c1cc(/C=C/c2cccc(Cl)c2)on1`, the growth was 81.1% in assay [1]; 95.1% in [2]; 96.1% in assay [3]; 99.9% in assay [4]; 99.3% in assay [5]; 88.8% in [6]. Besides, the growth in assay [7] is 74.6%; in [8] it was 104%; in [9], 97.7%; in assay [10], 119%; in assay [11] it was 95.2%; in [12], 31.6%. The growth in assay [13] was 93.1%; in [15] it was 97.1%; in assay [16], 93.7%; in [17], 88.2%; in assay [18] it was 89.6%; in assay [19], 108%. Moreover, the growth in [20] is 78.8%.
Consider `CCN(CC)CCCC(C)Nc1ccnc(/C=C/c2ccc(Cl)cc2)c1` (stereo not given), for which the growth in assay [1] was 67.4%; in assay [2], 62.6%; in [3], 21.3%; in assay [4], 38.4%; in assay [5] it was 9.3% (active); in [6], -19.8% (active). Besides, the growth in [7] is -38.6% (active); in assay [8] it was 9.38% (active); in [9], 45.2%; in [10] it was -64.4% (active); in assay [11], 49.6%; in [12] it was 0.277% (active). The growth in assay [13] was -60.6% (active); in assay [14], -28.3% (active); in [15], -61.8% (active); in [16], 9.89% (active); in [18], -69.2% (active); in assay [19], -77.7% (active). In addition, the growth in assay [20] is -85.9% (active).
For `Nc1nc(N)c2cc(S(=O)(=O)c3cccc(C(F)(F)F)c3)ccc2n1`, the growth in [1] was 53.5%; in [2] it was 69.2%; in [3], 52.1%; in assay [4] it was 76.6%; in assay [5] it was 16.8%; in [6], 55.7%. Further, the growth in assay [7] was 63.9%; in assay [8], 15.9%; in assay [9] it was 38.1%; in assay [10], 62.5%; in assay [11] it was 48%; in assay [12] it was 17.7%. In addition, the growth was 63.8% in [13]; 67.9% in assay [14]; 62.2% in assay [15]; 29.2% in [16]; 51.4% in assay [18]; 43.7% in [19]. In [20], the growth was 44.5%.
For `COc1ccc(C2OC(N)=C(O)C2=O)cc1OC` (stereo not given), the growth was 102% in [1]; 97.5% in assay [2]; 102% in assay [3]; 105% in [4]; 110% in assay [5]; 98% in assay [6]. The growth was 93.6% in [7]; 118% in assay [8]; 101% in [9]; 125% in [10]; 109% in [11]; 94.6% in [12]. The growth in assay [13] was 95.5%; in assay [15], 110%; in assay [16], 101%; in assay [17], 99.9%; in assay [18] it was 90.9%; in assay [19], 106%. Further, the growth in assay [20] is 111%.
With `O=c1cc2oc3cc(O)c(O)cc3c(-c3ccccc3O)c-2cc1O`, the growth in assay [1] was 82.4%; in assay [2] it was 87%; in assay [3], 57.5%; in assay [4], 63%; in assay [5], 96%; in assay [6] it was 7.48% (active). Further, the growth is 66.8% in assay [7]; 108% in [8]; 57.2% in [9]; 126% in assay [10]; 86% in assay [11]; 54.1% in [12]. Moreover, the growth is 105% in assay [13]; 81.9% in assay [14]; 60.1% in [15]; -1.76% (active) in assay [16]; 101% in assay [17]; 52.3% in assay [18]. Further, the growth is 130% in [19] and 77.1% in [20].
For `O=C(Nc1cc(-c2ccccc2)[nH]n1)c1ccc(Cl)cc1`, the growth in assay [1] was 87.8%; in assay [2], 88.4%; in assay [3] it was 79.4%; in assay [4], 88.3%; in assay [5] it was 56%; in [6], 81.4%. Also, the growth in assay [7] was 72.5%; in [8] it was 70.3%; in assay [9], 79.5%; in assay [10] it was 104%; in assay [11], 77.6%; in assay [12], 61.1%. Besides, the growth is 92.6% in assay [13]; 114% in [14]; 32.4% in assay [15]; 74.2% in assay [16]; 71.2% in assay [17]; 66.2% in [18]. Moreover, the growth is 77.9% in assay [19] and 64.4% in [20].
